# Measured values as given in PubChem BioAssay AID1347426 (Functional Genomics Laboratory (NCATS/FGL), 2020).
# Screen size: about 31,000 sequences; about 1,400 (4.5%) were called active. Many of the other results were omitted from the sample, so actives are more common in it than they were. Unmarked numbers belong to inactive results.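 Rule for the calls: active = median seed-adjusted z-score above 1 or below -1; inactive = the rest.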
# Assay: Novel Modifiers of Survival Motor Neuron (SMN) Protein: Gene Identification via Genome-wide siRNA Screen;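 note: luminescence tracks full-length SMN protein made from the SMN2 reporter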
# Details: HEK293T SMN2-luciferase reporter, siRNA knockdown, 72 h; actives lie on both sides
# How it was run: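 HEK293T cells stably carrying an SMN2 promoter/splicing cassette–luciferase reporter were reverse-transfected with 1 pmol siRNA per well (druggable-genome library, 3 siRNAs per gene) and grown 72 h at 37 °C. Luminescence, normalized to negative-control siRNA and log10-transformed, was scored as MAD.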
row,Sequence,median seed-adjusted z-score
1,CGAGCCACCGAGAAGAUAATT against ATAD3A,-0.283
2,UGAUCGCCUUGGUGAUUCATT against FOXH1,0
3,CUGCUCUAAUUACACCGUATT against CILP,0.0436
4,CCAUUGAUGCAACAGGUAATT against USO1,0.21
5,CACCUAUAGUGACGAUAUATT against MEP1B,1.46 (active)
6,CUUUUGACGUGAACGAUGATT against ORM1,0.206
7,GGCUCGUAUUUUCUGGUUUTT against ACHE,0
8,CAGAUGUUAUGGAUAUAAUTT against L2HGDH,-0.346
9,GGAUGUUCCAAAUCACGGATT against MBTD1,0.0649
10,CCCUUUUCGUGGUCUAUGATT against LCMT2,-0.0205
11,CCUGGAUACCCUAAGCAAATT against PSMD2,-1.44 (active)
12,GAACUUGACCAUUAUAUCATT against PHKA2,0.304
13,ACAUCAUGAGGAAUGCUAUTT against UCP3,1.23 (active)
14,UCAUAAACUUGGAUAAGCATT against NRIP3,-0.699
15,GAAUCUAUGAGAUGAACAATT against LDB2,-0.0847
16,AGAUACUGGUAUUGCUCGATT against SNRPB,-3.17 (active)
17,GGAAGAUUACAACCGAACATT against ARHGEF12,0.136
18,CCUCUCUAGUAAUGCAAGATT against NAT12,-0.0807
19,UUUUGUUCAUAUAACGUCATT against IFNA1,-0.625
20,UCAUGAGCCUGAUAAGUGATT against PPP2R5D,0.848
21,UGAACUACGUGACCGCGAATT against ELAVL1,0.316
22,CUGUGAAAAUGGGACGGGATT against NDUFA6,-0.457

row,Sequence,median seed-adjusted z-score
1,GAUGCUGGUUGGUUCGAUATT against MFSD4,-1.89 (active)
2,GAGUUAAGUGAUAAGUAUATT against ZNF639,0.182
3,GCAACAUGCAGAUAGGUUATT against PHF14,0.354
4,GCACCUAUGCAGCUCUUCATT against FBLIM1,0.0604
5,GCUCAUACCUCGGAUGUCATT against GPR31,-0.0381
6,GACCCAGCCGAAUACAACATT against NDUFB4,-0.697
7,GAGUGUGACUGGUAAAGUUTT against SMNDC1,-1.54 (active)
8,GACAGAUGACUGAUCCUAATT against PSMD13,0.58
9,GGCGAUUAGGAAACAUGAATT against PRKX,0.0341
10,GCGGCUAACAGGAUAUGUATT against ACTN2,0.165
11,GGAUGACAGUCUCAUUGCATT against GON4L,0.116
12,GAAUGGUCCUAAAACACCATT against NFE2L2,-0.596
13,CUCAUUGAGUUGGACAAAUTT against RHOU,-1.44 (active)
14,GCAUCGACCGGGUUUAUGATT against KARS,-0.152
15,GGUUCAAUGGAAAAGGGAATT against DLX6,0.0275
16,CCAUAAAUGCUACGAAUAUTT against EGFR,0.263
17,UCAACCCUCUGAUAGAAGATT against EID2,-1.04 (active)
18,UGUGGAGAAUGACUACAUATT against SPRY4,-1.23 (active)
19,GAACGUAAGAAAUACAAUUTT against HSPA4L,0.288
20,GGACGUACAGUGGUGGUAATT against ABCA3,-0.363
21,CGUGUACAAGGCUCUAACATT against EPN3,0.184
22,CCAUCAUGAUGCUAGCUAUTT against AP3B2,-2.45 (active)

row,Sequence,median seed-adjusted z-score
1,GCUUCACCAGGGACGUGAATT against CD1D,-0.579
2,GCAAUGCCCUUUUCACCGATT against SERPINA5,-1.01 (active)
3,CCAACAUGCUAAUCACCUATT against MAP3K12,-0.6
4,GGAUAUCACAGAAGGAUAUTT against ANXA4,-0.0932
5,ACUGACAUUUUUCAACUCATT against ALDH1L1,0.0289
6,CAACAGCGAUUUGAUGGAATT against ERO1L,-0.251
7,CGAAUUUCCUAGUAAACCATT against TFAP2C,1.28 (active)
8,CAUUAUCUCGUUUCCGGAATT against IFNGR2,0.148
9,CAACCUGCUCUACAGCAAATT against PRSS27,1.03 (active)
10,GGUAGAAUCUAGGUAUGCATT against RAD51,0.594
11,CCCUCCAUGGAAUAGAAUATT against FCER1A,-0.0293
12,CCUCCAACGUAUCAUGAGATT against CYP7A1,-0.0092
13,CAGCUGAUGCGGACCAAGATT against RASSF4,0.29
14,CCCAGUCAAUCAAAGGAAATT against CD3G,-0.0274
15,AGUUGUAAAUUUACAAAGATT against UNC119,0.171
16,UGCUUGGCGACUUCAGUAATT against AKR1C2,-0.109
17,GGCUAUCUGCUGAAGCGCATT against RASAL1,-0.089
18,GGACUAUGCAAAGAAUCUATT against RPS6KB1,1.4 (active)
19,GGAAUGCAAUUCUCAGAGATT against LCN2,0.123
20,GAACAACCUGGAGAAAUAUTT against ENDOG,-0.336
21,GGGUUUGCACUGAAACGAATT against CIR,-0.197
22,CCACUUCUCCACACCUUGATT against NR4A1,-0.207

row,Sequence,median seed-adjusted z-score
1,GCCGUGCUGAAGGCUCUAATT against KCNE3,-1.33 (active)
2,GCCUUCUGAUGGUAGAUCUTT against RANBP17,-0.123
3,GAAUGGUCCUAUAUCUCAATT against LARP5,-0.144
4,CCAUUGAAGAGGCUAUGAATT against SPAG7,0.263
5,GGAUGUCUAGAUUACAUUUTT against PDE12,0.422
6,CUUGGAUACAGAUACGUUUTT against TLK1,-0.0133
7,GGCAUACAGUUCCGAGAAATT against AGL,-0.385
8,GACUCUCUACCAUGGAUUUTT against SLC25A42,-1.02 (active)
9,ACGCUGUCCUGGUUCUUCATT against DGAT2L3,0.247
10,CCGGAAAUUUGGGACGCAATT against DHX58,-0.302
11,GACAGUAACUUUAAUUCCATT against IDH3A,0.137
12,GCCUAUAACAUGCAAACUUTT against HOXC5,0.507
13,GGAGAAGAUACAAAGCGCATT against MED21,-1.3 (active)
14,CAAGGACAACUCAAACUUATT against PRKACA,-0.137
15,GCCUGACUUCGACUGCUCATT against GFER,0.402
16,GGAGUGCGAUGGACAAUUUTT against LCT,0.411
17,GAAUGGACUGGUACCUAUUTT against ALDOB,-1.34 (active)
18,GCAUUGUCGUUGCAAUCGATT against CLCA1,0.015
19,GAACCUCAGUCAAAUCGAUTT against OXSR1,-0.0682
20,CCAUCGUCAUGGAUCCAGATT against KDR,0.0728
21,GGUGAUGAGUGUUCCUACATT against KCNA4,-0.634
22,GAGUUUCUGUCCAAACUGATT against IL17RA,-1.29 (active)

row,Sequence,median seed-adjusted z-score
1,CGACAAGUCUGACAGGGAUTT against PQBP1,-1.12 (active)
2,CAAGAACUACAGAUUCGUATT against PPP1R13B,0.0943
3,GCUCAGCUCUGGUACUUUATT against GTF2H4,-0.261
4,GGAACACUCAUGACUGUAATT against ZNF426,0.2
5,GAGCUGACUUUCUGACCAATT against RAB7A,0.169
6,GUCAGAUACAUGAACCAGATT against JMJD1A,0.466
7,CCUGGACCCUGAACUCACATT against LILRA4,0.109
8,CCAUCUAGCUUAUCGAUAUTT against DYRK3,0.358
9,GCAAGGAGCUAGAGCCUUUTT against MOBKL2B,-0.613
10,UGCUCUACUUCUUAAGUGATT against STARD8,-0.135
11,GAGUCUAUCUUGAUAAUCUTT against PPWD1,-0.341
12,UGAUAAGGAUAACAAGAGATT against CAMP,-0.622
13,GCACGAUAUUAUGAUCCAATT against PPAT,-1.51 (active)
14,GGAUUUUUGAUUUUCCGAATT against TUBAL3,1.05 (active)
15,CAUCCUCAUUUGAAACCGUTT against CREBL1,-0.348
16,GAGACUGUGCAGAUGUAUATT against ANGPT1,0.289
17,GGGUUUUUGCGCUUCAAAATT against GALNAC4S-6ST,0.218
18,GCGAAAACAUGGAUGUUCUTT against HERC2,0.98
19,GGGUAGGUGAUAUCCAUAUTT against ZBTB5,0.314
20,GGCAUUCGCUUGAACAGCATT against DRG1,0.336
